Inconclusive results are not listed. A call without a number means that no potency is given here. Active and inactive are the calls of the source. Unless noted, calls follow the shape of the dose curve; as a rule, active = well fitted curve in the direction sought with a large enough effect in the repeat runs; inconclusive = weak or mixed curves; inactive = no such curve, though single readings can be large; an effect the other way counts as inactive or inconclusive.
Legend:
[1] = qHTS assay to identify small molecule agonists of the peroxisome proliferator-activated receptor delta (PPARd) signaling pathway - cell viability counter screen (AID 743211); also: nearly all actives have a fitted effect of over 55% in size
Procedure, shortened: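 Tox21 library compounds, delivered in DMSO, were incubated 17 h with PPARd-bla HEK293H cells; cytotoxicity was taken from CellTiter-Glo luminescence read 30 min after reagent addition.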

[2] = qHTS assay to identify small molecule agonists of the NFkB signaling pathway - cell viability counter screen (AID 1159515; calls by dose curve; also: series mostly up to about 61 µM; nearly all actives have a fitted effect of over 55% in size)
Procedure, shortened: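 ME-180 NFkB-bla cells, 2,000/well; overnight attach; compound 5 hr, 37 C/5% CO2; LiveBLAzer substrate 1.5 hr RT; then CellTiter-Glo in same wells, 30 min RT, luminescence read.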

[3] = qHTS assay to identify small molecule agonists of the endoplasmic reticulum stress response signaling pathway (AID 1159516; active = well fitted activation curve with a large enough effect in the signal ratio in the repeat runs, not every such curve was filed as active; the % refers to the signal ratio)
Procedure, shortened: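 HeLa ESRE-bla reporter line; cpd 5 h, 37 C/5% CO2; LiveBLAzer B/G FRET substrate 2 h RT; ex 405, em 460/530 nm.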

[4] = qHTS assay to identify small molecule agonists of the endoplasmic reticulum stress response signaling pathway - cell viability counter screen (AID 1159517; calls by dose curve;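 also: HeLa cells carrying an ER stress response element beta-lactamase reporter; series mostly up to about 61 µM; nearly all actives have a fitted effect of over 50% in size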)
Procedure, shortened: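 ESRE-bla HeLa cells (1,500/well) were plated overnight at 37 C and exposed to compounds for 5 hr. After the 2 hr beta-lactamase substrate read, CellTiter-Glo went into the same wells, and luminescence was read after 30 min at room temperature.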

[5] = qHTS assay to identify small molecule antagonists of the retinoid-related orphan receptor gamma (ROR-gamma) signaling pathway - cell viability counter screen (AID 1159520); also: nearly all actives have a fitted effect of over 50% in size
Procedure, shortened: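 Cytotoxicity was read from cellular ATP (CellTiter-Glo luminescence) after 16 hr at 37 C with 1 uM doxycycline induction. The inducer was added 2 hr after compound transfer to Tet-on ROR gamma CHO cells.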

[6] = molecular target: Nuclear receptor ROR-gamma (Homo sapiens) (UniProt P51449); experiment: qHTS assay to identify small molecule antagonists of the retinoid-related orphan receptor gamma (ROR-gamma) signaling pathway (AID 1159521; also: nearly all actives have a fitted effect of over 50% in size; also: potency is read from the fitted curve at half-maximal effect)
Procedure, shortened: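 Inducible-expression reporter assay: doxycycline (1 uM final) switched on RORγ in CHO cells bearing a ROR response element-luciferase construct, with test compounds present from 2 h beforehand. Decreased luminescence after 16 h defined antagonist activity.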

[7] = qHTS assay to identify small molecule agonists of the AP-1 signaling pathway - cell viability counter screen (AID 1159525; calls by dose curve; also: nearly all actives have a fitted effect of over 55% in size)
Procedure, shortened: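 Intracellular ATP by Cell Titer Glo luminescence (30 min, RT) in the same ME-180 AP-1-bla wells after the 5 h compound exposure at 37 °C. Normalised to tetra n-octyl ammonium bromide and DMSO controls.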

[8] = qHTS assay to identify small molecule agonists of the AP-1 signaling pathway (AID 1159526; calls by dose curve)
[9] = molecular target: Peroxisome proliferator-activated receptor delta (Homo sapiens) (UniProt Q03181); experiment: qHTS assay to identify small molecule agonists of the peroxisome proliferator-activated receptor delta (PPARd) signaling pathway (AID 743212; calls by dose curve)
Procedure, shortened: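 Beta-lactamase reporter readout: a ratiometric FRET signal from the LiveBLAzer substrate after 2 h at room temperature. Compound exposure at 37 °C in PPARδ-bla HEK293H cells driven by an upstream activator sequence.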

[10] = qHTS assay to identify small molecule antagonists of the peroxisome proliferator-activated receptor delta (PPARd) signaling pathway - cell viability counter screen (AID 743213); also: nearly all actives have a fitted effect of over 50% in size
Procedure, shortened: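 HEK293H cells with the PPARd UAS-bla reporter, co-treated 17 h at 37 C with compounds and L165041 (300 nM final), were lysed with CellTiter-Glo. Luminescence indicated viable cell content.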

[11] = molecular target: Peroxisome proliferator-activated receptor delta (Homo sapiens) (UniProt Q03181); experiment: qHTS assay to identify small molecule antagonists of the peroxisome proliferator-activated receptor delta (PPARd) signaling pathway (AID 743215; active = well fitted inhibition curve with a large enough effect in the signal ratio in the repeat runs, not every such curve was filed as active; the % refers to the signal ratio;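 also: cells stimulated with agonist L165041 at 300 nM final during compound exposure; series mostly up to about 62 µM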)
Procedure, shortened: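 HEK293H GeneBLAzer PPARd UAS-bla reporter cells; cpd + L165041 300 nM final, 17 h 37 C; LiveBLAzer B/G FRET substrate 2 h RT; fluorescence intensity read-out. Antagonist mode.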

[12] = molecular target: Bile acid receptor (Homo sapiens) (UniProt Q96RI1); experiment: qHTS assay to identify small molecule antagonists of the farnesoid-X-receptor (FXR) signaling pathway (AID 743217; active = well fitted inhibition curve with a large enough effect in the signal ratio in the repeat runs, not every such curve was filed as active; the % refers to the signal ratio)
Procedure, shortened: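 Read-out: beta-lactamase FRET fluorescence (LiveBLAzer B/G substrate, 2 h, room temperature) in GeneBLAzer FXR-UAS-bla HEK 293T cells. Compounds were co-dosed with 50 uM chenodeoxycholic acid (final) and incubated 16 h at 37 °C.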

[13] = molecular target: Bile acid receptor (Homo sapiens) (UniProt Q96RI1); experiment: qHTS assay to identify small molecule agonists of the farnesoid-X-receptor (FXR) signaling pathway (AID 743220; active = well fitted activation curve with a large enough effect in the signal ratio in the repeat runs, not every such curve was filed as active; the % refers to the signal ratio)
Procedure, shortened: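 FXR-UAS-bla HEK 293T cells carrying a UAS-driven beta-lactamase reporter were plated for 5 h at 37C/5% CO2, then exposed to DMSO-dissolved Tox21 10K compounds for 16 h at 37C. A LiveBLAzer B/G FRET substrate was loaded for 2 h at room temperature before fluorescence reading.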

[14] = qHTS assay to identify small molecule antagonists of the farnesoid-X-receptor (FXR) signaling pathway - cell viability counter screen (AID 743221; active = well fitted cell-killing curve with a large enough effect in the repeat runs, not every such curve was filed as active; also: nearly all actives have a fitted effect of over 50% in size; also: potency is read from the fitted curve at half-maximal effect)
Procedure, shortened: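 Cytotoxicity is taken from ATP luminescence (CellTiter-Glo, 30 min, room temperature) in FXR-bla HEK 293T cells previously incubated 16 h at 37 C with compound and chenodeoxycholic acid at 50 uM final.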

[15] = molecular target: Vitamin D3 receptor (Homo sapiens) (UniProt P11473); experiment: qHTS assay to identify small molecule agonists of the vitamin D receptor (VDR) signaling pathway (AID 743222; calls by dose curve)
Procedure, shortened: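 Beta-lactamase reporter readout (LiveBLAzer B/G FRET, 2 h RT) in VDR-bla cells after 16 h compound treatment at 37C, 5% CO2; cells pre-incubated 4 h before pin transfer of DMSO solutions.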

[16] = molecular target: Vitamin D3 receptor (Homo sapiens) (UniProt P11473); experiment: qHTS assay to identify small molecule antagonists of the vitamin D receptor (VDR) signaling pathway (AID 743223; active = well fitted inhibition curve with a large enough effect in the signal ratio in the repeat runs, not every such curve was filed as active; the % refers to the signal ratio)
Procedure, shortened: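 Quantitative HTS in VDR-bla reporter cells stimulated with 1alpha,25-dihydroxyvitamin D3, 3 nM final. Compound exposure 16 h, 37C, 5% CO2. Read-out: beta-lactamase FRET substrate fluorescence, 2 h RT.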

[17] = qHTS assay to identify small molecule agonists of the vitamin D receptor (VDR) signaling pathway - cell viability counter screen (AID 743224)
Procedure, shortened: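 Cytotoxicity counter screen: VDR-bla cells, 16 h compound exposure at 37C, 5% CO2; CellTiter-Glo luminescence, 30 min RT, same wells as bla read.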

[18] = qHTS assay to identify small molecule antagonists of the vitamin D receptor (VDR) signaling pathway - cell viability counter screen (AID 743225); also: nearly all actives have a fitted effect of over 50% in size
Procedure, shortened: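 Same-well multiplex: following 16 h treatment of HEK 293T cells carrying a UAS-driven beta-lactamase reporter with compound and agonist (3 nM final), and a 2 h FRET substrate step, CellTiter-Glo was added and luminescence read after 30 min.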

[19] = qHTS assay to identify small molecule agonists of the farnesoid-X-receptor (FXR) signaling pathway - cell viability counter screen (AID 743218); also: nearly all actives have a fitted effect of over 45% in size
Procedure, shortened: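 Luminescence from CellTiter-Glo, read after 30 min at RT, reports viability of GeneBLAzer FXR-UAS-bla HEK 293T cells treated 16 h with compounds in the wells used for the beta-lactamase reporter.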

[20] = molecular target: Retinoic acid receptor RXR-alpha (Homo sapiens) (UniProt P19793); experiment: qHTS assay to identify small molecule agonists of the RXR signaling pathway (AID 1159527; calls by dose curve; also: nearly all actives have a fitted effect of over 35% in size)
Procedure, shortened: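 Compounds in DMSO were added to RXR-alpha-UAS-bla HEK 293T cells kept in 2% charcoal-stripped serum, and incubated 16 hr at 37 C with 5% CO2. Reporter signal came from a 2 hr B/G FRET substrate step.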

Sequence of Peroxisome proliferator-activated receptor delta (Homo sapiens) (Q03181 whole entry, looked up): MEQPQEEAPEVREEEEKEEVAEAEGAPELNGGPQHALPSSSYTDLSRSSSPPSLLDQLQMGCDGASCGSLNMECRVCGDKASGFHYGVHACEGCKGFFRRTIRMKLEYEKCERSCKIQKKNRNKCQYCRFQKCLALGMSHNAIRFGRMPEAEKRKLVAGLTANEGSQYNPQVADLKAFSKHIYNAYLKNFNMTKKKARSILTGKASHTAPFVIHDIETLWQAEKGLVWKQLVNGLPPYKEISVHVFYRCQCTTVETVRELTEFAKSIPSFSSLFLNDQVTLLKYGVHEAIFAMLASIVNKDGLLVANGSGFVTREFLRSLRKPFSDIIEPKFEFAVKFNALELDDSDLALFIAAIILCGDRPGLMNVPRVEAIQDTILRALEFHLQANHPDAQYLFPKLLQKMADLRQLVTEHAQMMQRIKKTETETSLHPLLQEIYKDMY
Sequence of Bile acid receptor (Homo sapiens) (Q96RI1 whole entry, looked up): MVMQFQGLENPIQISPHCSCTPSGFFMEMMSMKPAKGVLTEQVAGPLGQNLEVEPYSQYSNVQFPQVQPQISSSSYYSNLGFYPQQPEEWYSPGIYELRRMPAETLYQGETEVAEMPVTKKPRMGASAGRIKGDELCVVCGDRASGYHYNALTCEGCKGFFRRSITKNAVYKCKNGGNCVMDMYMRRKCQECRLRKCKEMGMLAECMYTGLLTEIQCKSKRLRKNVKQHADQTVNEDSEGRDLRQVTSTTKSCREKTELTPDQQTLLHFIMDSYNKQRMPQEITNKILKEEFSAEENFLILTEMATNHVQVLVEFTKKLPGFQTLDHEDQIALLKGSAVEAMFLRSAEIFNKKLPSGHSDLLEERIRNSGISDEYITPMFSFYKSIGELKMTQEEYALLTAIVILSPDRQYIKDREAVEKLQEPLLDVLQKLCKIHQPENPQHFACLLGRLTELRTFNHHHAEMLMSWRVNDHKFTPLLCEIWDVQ
Sequence of Vitamin D3 receptor (Homo sapiens) (P11473 whole entry, looked up): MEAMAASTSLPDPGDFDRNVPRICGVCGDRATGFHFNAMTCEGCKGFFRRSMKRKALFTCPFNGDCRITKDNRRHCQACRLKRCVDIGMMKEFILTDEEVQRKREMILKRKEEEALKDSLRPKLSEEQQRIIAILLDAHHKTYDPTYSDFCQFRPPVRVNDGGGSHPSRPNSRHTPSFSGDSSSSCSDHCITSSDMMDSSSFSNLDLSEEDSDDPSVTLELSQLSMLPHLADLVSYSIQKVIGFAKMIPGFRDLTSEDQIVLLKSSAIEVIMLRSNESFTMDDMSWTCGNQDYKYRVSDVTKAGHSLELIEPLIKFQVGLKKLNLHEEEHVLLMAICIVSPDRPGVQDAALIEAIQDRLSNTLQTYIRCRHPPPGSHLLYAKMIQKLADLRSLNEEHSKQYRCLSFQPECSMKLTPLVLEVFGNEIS
Sequence of Retinoic acid receptor RXR-alpha (Homo sapiens) (P19793 whole entry, looked up): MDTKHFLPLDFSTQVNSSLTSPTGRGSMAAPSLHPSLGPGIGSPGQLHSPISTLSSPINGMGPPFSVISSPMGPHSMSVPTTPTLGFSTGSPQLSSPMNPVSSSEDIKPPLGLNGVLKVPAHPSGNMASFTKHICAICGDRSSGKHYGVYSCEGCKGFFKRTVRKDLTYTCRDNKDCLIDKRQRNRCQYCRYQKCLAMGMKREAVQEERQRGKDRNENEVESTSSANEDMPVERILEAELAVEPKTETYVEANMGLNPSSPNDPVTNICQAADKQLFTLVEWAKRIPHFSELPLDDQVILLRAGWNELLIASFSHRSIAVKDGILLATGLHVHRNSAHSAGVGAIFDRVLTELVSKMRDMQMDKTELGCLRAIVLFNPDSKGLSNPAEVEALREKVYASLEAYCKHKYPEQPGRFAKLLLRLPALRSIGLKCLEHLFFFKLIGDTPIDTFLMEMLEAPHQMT

## Cc1nc2ccccc2n1Cc1ccc(Cl)cc1
[1]
  Potency: inactive
[2]
  Potency: inactive
[3]
  Potency: inactive
[4]
  outcome: inactive
[5]
  Potency: inactive
[6]
  Potency: 2.66 µM (active)
[7]
  Potency: inactive
[8]
  Potency: inactive

## OCC1CC2CC1C1CCC(CO)C21 (configuration not stated)
[1]
  Potency: inactive
[9]
  outcome: inactive
[10]
  Potency: inactive
[11]
  outcome: inactive
[12]
  outcome: inactive
[13]
  outcome: inactive
[14]
  Potency: 24.5 µM (active)
[15]
  outcome: inactive
[16]
  Potency: inactive
[17]
  Potency: inactive
[18]
  Potency: inactive
[2]
  Potency: inactive
[3]
  Potency: inactive
[4]
  outcome: inactive
[5]
  Potency: inactive
[6]
  Potency: inactive
[7]
  Potency: inactive
[8]
  Potency: inactive

## CCC(=O)OC(C)(C)C1CC=C(C)CC1 (configuration not stated)
[1]
  Potency: inactive
[9]
  outcome: inactive
[10]
  Potency: inactive
[11]
  outcome: inactive
[12]
  outcome: inactive
[13]
  outcome: inactive
[14]
  Potency: inactive
[17]
  Potency: inactive
[18]
  Potency: inactive
[2]
  Potency: inactive
[3]
  Potency: inactive
[4]
  outcome: inactive
[5]
  Potency: inactive
[6]
  Potency: inactive
[7]
  Potency: inactive
[8]
  Potency: inactive

## O=c1c2ccccc2nnn1CCl
[1]
  Potency: inactive
[9]
  outcome: inactive
[10]
  Potency: inactive
[11]
  outcome: inactive
[19]
  Potency: inactive
[14]
  Potency: inactive
[15]
  outcome: inactive
[17]
  Potency: inactive
[18]
  Potency: inactive
[2]
  Potency: inactive
[3]
  Potency: inactive
[4]
  outcome: inactive
[5]
  Potency: inactive
[6]
  Potency: inactive
[7]
  Potency: inactive
[8]
  Potency: inactive
[20]
  Potency: inactive

## Cc1ncsc1CCO
[1]
  Potency: inactive
[9]
  outcome: inactive
[10]
  Potency: inactive
[11]
  outcome: inactive
[12]
  outcome: inactive
[19]
  Potency: inactive
[13]
  outcome: inactive
[14]
  Potency: inactive
[15]
  outcome: inactive
[17]
  Potency: inactive
[18]
  Potency: inactive
[2]
  Potency: inactive
[3]
  Potency: inactive
[4]
  outcome: inactive
[5]
  Potency: inactive
[6]
  Potency: inactive
[7]
  Potency: inactive
[8]
  Potency: inactive

## Cc1ccccc1N=Nc1ccc(N=Nc2c(O)ccc3ccccc23)c(C)c1
[1]
  Potency: inactive
[9]
  outcome: inactive
[10]
  Potency: inactive
[11]
  outcome: inactive
[19]
  Potency: inactive
[14]
  Potency: inactive
[18]
  Potency: inactive
[2]
  Potency: inactive
[3]
  Potency: inactive
[4]
  outcome: inactive
[5]
  Potency: inactive
[6]
  Potency: inactive
[7]
  Potency: inactive
[8]
  Potency: inactive

## O=C(Cl)c1c(Cl)cccc1Cl
[1]
  Potency: inactive
[9]
  outcome: inactive
[10]
  Potency: inactive
[19]
  Potency: inactive
[14]
  Potency: inactive
[15]
  outcome: inactive
[16]
  Potency: inactive
[17]
  Potency: inactive
[18]
  Potency: inactive
[2]
  Potency: inactive
[3]
  Potency: inactive
[4]
  outcome: inactive
[5]
  Potency: inactive
[6]
  Potency: inactive
[7]
  Potency: inactive
[8]
  Potency: inactive

## CCOc1ccc(NC(=O)CC(C)=O)cc1
[1]
  Potency: inactive
[9]
  outcome: inactive
[10]
  Potency: inactive
[19]
  Potency: inactive
[14]
  Potency: inactive
[15]
  outcome: inactive
[17]
  Potency: inactive
[18]
  Potency: inactive
[2]
  Potency: inactive
[3]
  Potency: inactive
[4]
  outcome: inactive
[5]
  Potency: inactive
[6]
  Potency: inactive
[7]
  Potency: inactive
[8]
  Potency: inactive

## CC1=CC(=O)/C(=C(/C)O)C(=O)O1
[1]
  Potency: inactive
[9]
  outcome: inactive
[10]
  Potency: inactive
[12]
  outcome: inactive
[19]
  Potency: inactive
[13]
  outcome: inactive
[14]
  Potency: inactive
[18]
  Potency: inactive
[2]
  Potency: inactive
[3]
  Potency: inactive
[4]
  outcome: inactive
[5]
  Potency: inactive
[6]
  Potency: inactive
[7]
  Potency: inactive
[8]
  Potency: inactive

Source: PubChem BioAssay (Tox21)
